Source: PubChem BioAssay AID602429 (Sanford-Burnham Center for Chemical Genomics, 2012)
Out of some 360,000 compounds screened, about 1,200 (0.33%) were called active. Rule as the data show it: active = inhibition above about 37%; inactive = the rest. For the sample, actives were picked, then their nearest neighbours and some compounds at random.

What follows are compounds tested against Small ubiquitin-related modifier 1 (Homo sapiens) (UniProt P63165) (assay: SUMO1 binding to interaction partners, disruption – biochemical, uHTS, primary screen (AID 602429)). Details: SUMO1 binding to a labelled peptide, TR-FRET, 1 h; at 20 µM; hits give high values.
Chain of Small ubiquitin-related modifier 1 (Homo sapiens) (P63165 whole entry, looked up): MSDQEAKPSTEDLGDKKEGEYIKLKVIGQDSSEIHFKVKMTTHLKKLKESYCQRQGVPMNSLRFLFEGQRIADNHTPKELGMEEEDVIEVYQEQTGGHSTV

| Compound | inhibition |
| --- | --- |
| COc1cc(NC(=O)C2=CC(c3ccco3)=NS(=O)(=O)N2C)cc(OC)c1OC | -26.3% (inactive) |
| Cc1onc(-c2ccccc2)c1C(=O)NNC(=S)NC(=O)c1ccc(F)cc1 | 61.3% (active) |
| Cc1nnc(SCC(=O)Nc2ccc(S(=O)(=O)Nc3ccc(Cl)nn3)cc2)s1 | 25.2% (inactive) |
| CN(C(=O)COC(=O)c1cc(=O)[nH]c2ccccc12)C1CCCCC1 | -17.9% (inactive) |
| COc1ccc(NC(=O)CCC(=O)Nc2nnc(C3CCCCC3)s2)cc1 | 44% (active) |
| COc1ccc(NC(=O)Cn2c(-c3ccc(OC)cc3)cn(-c3ccc(C)cc3)c2=O)cc1 | 5.25% (inactive) |
| COCOCCn1cc(CN2CCS(=O)(=O)N(Cc3ccc(-c4ccccc4)cc3)C(CC(C)C)C2=O)nn1 (stereo not given) | 3.98% (inactive) |
| COc1ccc(CCNC(=O)C(=O)Nc2ccc3nc4n(c(=O)c3c2)CCCCC4)cc1OC | -4.72% (inactive) |
| Cc1nc(-c2ccccc2)sc1-c1nc(-c2ccccc2)ncc1S(=O)(=O)c1ccccc1 | 56.4% (active) |
| O=C(N/N=C/c1ccco1)c1ccc(C(=O)N/N=C/c2ccco2)o1 | 36.6% (active) |
| COCCNC(=O)Nc1ccc2nc(-c3ccco3)c(-c3ccco3)nc2c1 | 64.2% (active) |
| O=C(O)C(c1ccccc1)N1C(=O)/C(=C\c2ccc(-c3cccc(Cl)c3)o2)SC1=S (stereo not given) | 75.9% (active) |
| Cc1nc2ccccc2c(C)c1C(=O)c1ccc(F)cc1 | -0.636% (inactive) |
| Cc1cc(C)c2nc(NC(=O)C3CCCO3)sc2c1 (stereo not given) | -1.66% (inactive) |
| CC(C)c1nc(SCC(=O)NC(=O)NC(C)(C)C)n[nH]1 | 1.88% (inactive) |
| O=S(=O)(NCCSc1ccccn1)c1ccc(Cl)cc1 | -0.907% (inactive) |
| C=CCNC(=S)NNc1ncnc2sc3c(c12)CC(C)(C)OC3 | -4.03% (inactive) |
| O=C(COc1ccc(Cl)cc1)Nc1ccc2oc(=O)ccc2c1 | 4.58% (inactive) |
| O=C(Cn1cc2c(n1)CCCCC2)NCCN1CCOCC1 | -0.24% (inactive) |
| O=C(Nc1ccccc1)c1ccccc1NC(=O)C(F)(F)F | -1.22% (inactive) |
| O=C(Nc1ccccc1C(=O)NCCCn1ccnc1)c1ccc(Cl)cc1Cl | -2.3% (inactive) |
| COc1cc(C2C3C(=O)N(c4ccccc4)C(=O)C3ON2c2ccccc2)ccc1O (stereo not given) | 5.72% (inactive) |
| CCCCn1c(N)c(N(CC(C)C)C(=O)C2CSC3(C)CCC(=O)N23)c(=O)[nH]c1=O (stereo not given) | 2.07% (inactive) |

| Compound | inhibition |
| --- | --- |
| CSc1cc(C)n(-c2ccccc2C)c(=S)c1C(C)=O | -3.72% (inactive) |
| CC1(C)OC(=O)N2CCc3ccccc3C21C (stereo not given) | 3.74% (inactive) |
| COC(=O)c1sccc1NN1C(=O)c2ccccc2C1=O | -2.44% (inactive) |
| O=[N+]([O-])c1cc(Cl)cc(/C=N/NC(=S)Nc2cc(S(=O)(=O)N3CCOCC3)ccc2Cl)c1O | 36.3% (active) |
| CCCOC1CCCN(Cc2cn(C)nc2-c2ccccc2F)C1 (stereo not given) | 5.15% (inactive) |
| O=C(CCS(=O)(=O)c1ccc(Br)cc1)NCCc1ccc(Cl)cc1 | 15.1% (inactive) |
| Cc1noc(C)c1S(=O)(=O)Nc1ccc(C(=O)O)cc1 | 2.25% (inactive) |
| CCCc1nc(-c2cc3cc(C)ccc3[nH]c2=O)no1 | -3.17% (inactive) |
| O=C(CN1CCCCCC1)Nc1c(Cl)cc(Cl)cc1Cl | -1.26% (inactive) |
| CC(=O)c1c(OCC(=O)N(C)C2CCCCC2)ccc2c(C)cc(=O)oc12 | 0.393% (inactive) |
| CCN(c1ccccc1)S(=O)(=O)c1cccc(C(=O)NCc2ccccc2CN2CCOCC2)c1 | -2.56% (inactive) |
| O=C(Cn1c(=O)n(Cc2ccco2)c(=O)c2ccccc21)NCC1CCCO1 (stereo not given) | 4.85% (inactive) |
| CC/C=C/C(=O)N1CC2(CC(c3cccc(NC(=O)CC)c3)=NO2)C[C@H]1C(N)=O (stereo not given in full) | 0.0237% (inactive) |
| O=C1NC[C@H](CCCCN2CCN(CCc3ccccc3)C(=O)C2=O)N(CC2CCCCC2)C1=O | 0.562% (inactive) |
| Cc1c(Cl)cccc1NC(=O)CCC(=O)N/N=C/c1ccco1 | -6.83% (inactive) |
| Cc1ccccc1C(=O)Nc1cccc(-c2nnc(SCC(=O)O)n2C)c1 | 3.31% (inactive) |
| COc1cccc(CC(=O)N2CCCC(CCC(=O)N3CCN(c4ccccn4)CC3)C2)c1 (stereo not given) | -2.38% (inactive) |
| COc1ccc(-n2nnnc2SCC(=O)NCc2cccs2)cc1 | 43.1% (active) |
| O=C(CCl)N(Cc1cccc([N+](=O)[O-])c1)c1cccc(Cl)c1 | -8.32% (inactive) |
| CCCc1cc(=S)n2c([nH]c3ccccc32)c1C#N | 45.4% (active) |
| CCc1nn(CC(=O)N2CCN(c3cc(C)ccc3C)CC2)c(=O)c2cc3occc3n12 | 2.09% (inactive) |
| COc1ccc(-n2c(SCC(=O)NCc3cccs3)nnc2-c2ccoc2C)cc1 | -0.51% (inactive) |
| Oc1ccc(N=Cc2sc3ccccc3c2Cl)cc1 | 43.8% (active) |

| Compound | inhibition |
| --- | --- |
| COc1ccc(C(=O)NC2(C(F)(F)F)NC(=O)N(CCCc3ccccc3)C2=O)c(OC)c1OC (stereo not given) | 7.81% (inactive) |
| CCOC(=O)Cn1nnnc1C | 4.96% (inactive) |
| CC1CCCC(NC(=O)CSc2nccn2C)C1C (stereo not given) | -1.19% (inactive) |
| O=C(NCC1CCCO1)C1CCN(C2CCN(C(=O)C3CCCCC3)CC2)CC1 (stereo not given) | 2.09% (inactive) |
| Cc1cc2cc3n(c2nn1)N=C(Cl)CC3 | -9.97% (inactive) |
| O=C(NCCCN1CCOCC1)c1ccccc1NS(=O)(=O)c1ccc(F)cc1 | 2.97% (inactive) |
| CCCCc1nc(SCC(=O)Nc2nnc(C(C)C)s2)n[nH]1 | 4.69% (inactive) |
| C=CC1=C(C(=O)O)N2C(=O)[C@@H](NC(=O)/C(=N\OCC(=O)O)c3csc(N)n3)[C@H]2SC1 | 56.1% (active) |
| CC(=O)c1c(C)[nH]c(C(=O)CN2C(=O)NC(C)(C)C2=O)c1C | -2.31% (inactive) |
| CSCC[C@H](NC(=O)NC1CCCC1)C(=O)O | 2.79% (inactive) |
| O=C(c1cc(-c2ccco2)nc2ccccc12)N(Cc1nnc(-c2ccc(Cl)cc2)o1)C1CC1 | 5.63% (inactive) |
| CCOc1ccc(-n2c(SCC(=O)Nc3cc(C(=O)O)ccc3Cl)nc3ccccc3c2=O)cc1 | 19.1% (inactive) |
| O=C(Nc1ccccc1Cc1ccccc1)c1ccc2c(c1)SC1=NS(=O)(=O)CCN12 | 28.2% (inactive) |
| COc1ccc(C)cc1N(CC(=O)NC(C)c1ccccc1)S(C)(=O)=O (stereo not given) | -0.711% (inactive) |
| COc1ccc(Br)cc1/C=N/Nc1ccc(S(=O)(=O)Nc2ccccc2C(=O)O)cc1[N+](=O)[O-] | 108% (active) |
| COc1ccc(C(=O)N/N=C(\C)CC(=O)Nc2ccc(Cl)cn2)cc1 | -4.09% (inactive) |
| COc1ccccc1CNS(=O)(=O)c1cc(C(=O)NCc2ccccn2)c(Cl)cc1Cl | -1.08% (inactive) |
| CCCCNC(=O)Nc1c(C)cc(SC#N)cc1C | -6.49% (inactive) |
| CCN(CC)CCCNC(=O)c1cn(C)c2ccc(S(=O)(=O)N(C)C3CCCCC3)cc2c1=O | 5.63% (inactive) |
| Cc1ccccc1S(=O)(=O)Cc1ccc(C(=O)NCCN2CCCCC2C)o1 (stereo not given) | -2.78% (inactive) |
| CC(=O)c1nn(-c2ccccc2)c(=Nc2ccccc2)cc1C | -14.6% (inactive) |
| O=C(CSc1nc(C2CC2)nc2ccccc12)Nc1cccc(O)c1 | 45.7% (active) |
| CCC(C)N1C(=O)S/C(=C/c2ccc(Sc3nc4ccccc4[nH]3)o2)C1=O (stereo not given) | -5.85% (inactive) |

| Compound | inhibition |
| --- | --- |
| Cc1ccsc1/C=N/n1c(=S)[nH]nc(C)c1=O | -0.0625% (inactive) |
| CCCCCCCCn1c2c(c(=N)c3c1CCC3)CCCC2 | -1.62% (inactive) |
| CCCCN(C)CCNC(=O)C1CCCN(S(=O)(=O)c2cccc3nsnc23)C1 (stereo not given) | -32.8% (inactive) |
| CCOc1ccc(NC(=O)c2ccc(NC(=O)COC(=O)c3ccc(NC(=O)CC#N)cc3)cc2)cc1 | 58.6% (active) |
| COc1ccc([N+](=O)[O-])cc1NC(=O)CC1SC(=Nc2cccc(C)c2C)N(/N=C(\C)c2ccc(C)cc2)C1=O (stereo not given) | -1.72% (inactive) |
| Nc1nc(Sc2ncccc2[N+](=O)[O-])n[nH]1 | -26.7% (inactive) |
| Cc1noc(C)c1-c1nc(CSc2ccc(Cl)cc2)no1 | 1.71% (inactive) |
| Cc1nc(-c2ccccc2)sc1-c1nnc(C2CC2)o1 | -25.8% (inactive) |
| COc1cccc(NC(=O)COc2cccnc2[N+](=O)[O-])c1 | -32.4% (inactive) |
| Cc1cccc(-[n+]2c(-c3cccc(Br)c3)[nH]c3nc4ccccc4nc32)c1 | 1.4% (inactive) |
| Cc1ccc(NC(=O)c2oc(=O)c3ccccc3c2-c2ccccc2)c(C)c1 | 3.85% (inactive) |
| COc1nc(Oc2ccc(=O)n(C)n2)nc(N(C)C)n1 | -2.1% (inactive) |
| COc1cc(OC)c(OC)cc1/C=N/Nc1ncnc2c1[nH]c1ccc(C)cc12 | 60.7% (active) |
| COc1cccc2c1C(=O)c1c(O)c3c(c(O)c1C2=O)CC(O)(C(C)=NNC(=O)c1ccc(Cl)c(Cl)c1)CC3OC1CC(N)C(O)C(C)O1 (stereo not given) | 111% (active) |
| CCOc1ccc2[nH]c(=S)sc2c1 | 6.23% (inactive) |
| C=CCCC(=O)Nc1nc(C)c(-c2csc(Nc3ccc(Cl)cc3)n2)s1 | 1.48% (inactive) |
| Cn1c(SCC(=O)Nc2ccc(N3CCOCC3)cc2)nnc1C(F)(F)F | 3.07% (inactive) |
| CCC1(C)COC(c2ccc(OC)c(OC)c2)OC1 (stereo not given) | 0.985% (inactive) |
| COCCNC(=O)Cn1cc2c(n1)CCCCC2 | 42.7% (active) |
| COc1ccccc1C(CNC(=O)c1cccc(NS(=O)(=O)c2ccc(Br)cc2)c1)N(C)C (stereo not given) | -3.01% (inactive) |
| O=S1(=O)CCO[C@H]2Cc3ccccc3[C@H]2N1Cc1ccccc1 | -0.696% (inactive) |
